The values below come from PubChem BioAssay (Tox21).

Records with an inconclusive call do not appear. Entries that show only a call come without a potency. Calls of active or inactive are those of the source. Calls follow the shape of the dose curve; as a rule, active = well fitted cell-killing curve with a large enough effect in the repeat runs; inconclusive = weak or mixed curves; inactive = flat fitted curve, though single readings scatter.
Potency is read from the fitted curve at half-maximal effect.

The assay is described as follows: qHTS RealTime-Glo MT Cell Viability Assay in HepG2 cells - 24 hour (AID 1224867). Also: nearly all actives have a fitted effect of over 50% in size. To be noted: RealTime-Glo luminescence; series mostly up to 76.8 µM. The source says:
U.S. Tox21 Program National Center for Advancing Translational Sciences [NCATS] NIH Chemical Genomics Center [NCGC] U.S. Environmental Protection Agency [EPA] National Institutes of Environmental Health Sciences [NIEHS] National Toxicology Program [NTP] U.S. Food and Drug Administration [FDA] Tox21 Assay Overview: Measure of cell viability is critical in the cell-base assay. Analysis of cell viability is necessary for the characterization of cell responses to cytotoxic drugs and environmental stress. A RealTime-Glo MT Cell Viability Assay to monitor cell viability in real time of continues cell culture during 40 hours of compound treatment was used to screen Tox21 10K library compounds in HepG2 cells. The RealTime-Glo MT Cell Viability Assay is a nonlytic, homogeneous, bioluminescent method to measure cell viability in real time using a simple, plate-based method. The assay involves adding NanoLuc luciferase and a cell-permeant prosubstrate to cells in culture. Viable cells reduce the proprietary prosubstrate to generate a substrate for NanoLuc luciferase. This substrate diffuses from cells into the surrounding culture medium, where it is rapidly used by the NanoLuc Enzyme to produce a luminescent signal. The signal correlates with the number of viable cells, making the assay well suited for cytotoxicity studies.
Tox21 Assay Protocol Summary: The mixture of HepG2 cell suspension and reagents were dispensed at 600cells/6 ul/well in 1536-well tissue culture treated black solid bottom plates using a Multidrop dispenser. After the assay plates were incubated at a 37 C/5% CO2 incubator for 5 hours, 23 nL of compounds dissolved in DMSO, positive and negative controls was transferred to the assay plate by a pintool work station. The plates were incubated at 37 C for 40 hours. The luminescence intensity were measured at 0h, 8h, 16h, 24h, 32h and 40h time points using ViewLux plate reader during compound treatment.
Background: Quantitative high-throughput screening tests each substance at several concentrations.
On to `COP(N)(=S)OC`, for which the Potency result is “inactive”.
The entry for `Cc1c(Cl)c(=O)oc2cc(OP(=O)(OCCCl)OCCCl)ccc12` is “inactive”.
The result for `CCOC(=O)CC(=O)CCl` reads “inactive”; that for `Fc1cccc(Cl)c1CCl`, “inactive”; that for `O=[N+]([O-])c1cc(Cl)ccc1Cl`, “inactive”.
The figure for `CCCCCCCCCCCCCCCCCCn1cc[n+](C)c1` is 34.5 µM (active).
Consider `O=C/C(Cl)=C(/Cl)C(=O)O`, for which the Potency result was “inactive”.
Turning to `O=c1[nH]c2ccccc2n1CCCN1CCC(n2c(=O)[nH]c3cc(Cl)ccc32)CC1`, the Potency entry was “inactive”.
The entry for `CCCN(CC)CC1COC2(CCC(C(C)(C)C)CC2)O1` (stereo not given) is “inactive”.
As for `CC(C)CBr`, the Potency result was “inactive”.
The result for `CC(=O)C(Cl)(Cl)Cl` reads “inactive”.
The figure for `Clc1ccc(COC(Cn2ccnc2)c2ccc(Cl)cc2Cl)cc1` (stereo not given) is 43.5 µM (active).
The entry for `ClC(Cl)=C(c1ccc(Cl)cc1)c1ccc(Cl)cc1` is “inactive”.
Turning to `Nc1ccc([N+](=O)[O-])cc1Cl`, the Potency result was “inactive”.
`CCSC(C)CC1CC(=O)C(/C(CC)=N/OC/C=C/Cl)=C(O)C1` (stereo not given): the Potency entry was “inactive”.
Take `CS(=O)(=O)c1ccc(C(=O)C2C(=O)CCCC2=O)c([N+](=O)[O-])c1`: the Potency result is “inactive”.
The entry for `Oc1ccccc1Br` is “inactive”.
The entry for `Oc1c(Cl)c(Cl)cc(Cl)c1Cl` is “inactive”; for `CC(C)C1CCC(Cc2ccc(Cl)cc2)C1(O)Cn1cncn1` (stereo not given) it is 43.2 µM (active).
The result for `Clc1ccc(-c2ccc(Cl)c(Cl)c2Cl)c(Cl)c1Cl` reads “inactive”; that for `Nc1ccccc1C(=O)OC/C=C/c1ccccc1`, “inactive”.
Take `Nc1ccccc1C(=O)Oc1ccc2ccccc2c1`: the Potency entry was “inactive”.
The figure for `COc1cccc2c1C(=O)c1c(O)c3c(c(O)c1C2=O)C[C@@](O)(C(=O)CO)CC3OC1CC(N2CCOC(OC)C2)C(O)C(C)O1` (stereo not given in full) is 1.9 µM (active); for `CC1(C)[C@H](C(=O)O[C@H](C#N)c2cccc(Oc3ccccc3)c2)[C@@H]1/C=C(\Cl)C(F)(F)F` it is “inactive”; for `N#CCc1ccc(Cl)cc1` it is “inactive”.
The entry for `COC(=O)N(C(=O)N1COC2(C(=O)OC)Cc3cc(Cl)ccc3C2=N1)c1ccc(OC(F)(F)F)cc1` (stereo not given) is “inactive”.
Turning to `Cl/C=C\CCl`, the Potency entry was “inactive”.
The result for `CC1CCC(C(C)C)C(OC(=O)c2ccccc2N)C1` (stereo not given) reads “inactive”; that for `CCCN(CCC)CCc1c[nH]c2ccccc12`, “inactive”.
The entry for `CCc1nn(C)c(C(=O)NCc2ccc(C(C)(C)C)cc2)c1Cl` is “inactive”.
The result for `O=C1c2ccccc2C(=O)C1C(=O)C(c1ccccc1)c1ccc(Cl)cc1` (stereo not given) reads “inactive”; that for `O=C(O)COc1nc(Cl)c(Cl)cc1Cl`, “inactive”; that for `CCC(C)c1cc(C(C)(C)C)cc(-n2nc3ccccc3n2)c1O` (stereo not given), “inactive”.
Regarding `COP(=S)(OC)Oc1cc(Cl)c(Br)cc1Cl`, the Potency entry is “inactive”.
The entry for `CCOP(=S)(OCC)SCS(=O)(=O)CC` is “inactive”.
For `O=C(O)c1cc[c]([Hg][Cl])cc1`, the Potency is 24.5 µM (active).
The entry for `S=C=Nc1cccc2ccccc12` is “inactive”; for `ClCc1ccc(Cl)cc1Cl` it is “inactive”.
As to `O=[N+]([O-])c1ccc(Oc2ccc(C(F)(F)F)cc2[N+](=O)[O-])cc1`, the Potency result was “inactive”.
The result for `COc1ccc([N+](=O)[O-])cc1O` reads “inactive”.
